Laboratory results taken from paper PMC7862700, “An all-to-all approach to the identification of sequence-specific readers for epigenetic DNA modifications on cytosine”.

Columns and labels:
Assay in all cases: DAPPL (digital affinity profiling via proximity ligation, sequencing); 10 mM Tris-HCl pH 7.5, 50 mM NaCl, 1 mM DTT, 4% glycerol, room temperature, 30 min; GST-TFs on glutathione beads, 16-mer random dsDNA library, 0.1% formaldehyde crosslink after washing; high values mean tight binding
Details in all cases: protein: recombinant; tags: N-terminal GST; dsDNA, one strand shown
[1] = biological target: T1, FEV (Homo sapiens, UniProt Q99581 1-238)
T1 sequence: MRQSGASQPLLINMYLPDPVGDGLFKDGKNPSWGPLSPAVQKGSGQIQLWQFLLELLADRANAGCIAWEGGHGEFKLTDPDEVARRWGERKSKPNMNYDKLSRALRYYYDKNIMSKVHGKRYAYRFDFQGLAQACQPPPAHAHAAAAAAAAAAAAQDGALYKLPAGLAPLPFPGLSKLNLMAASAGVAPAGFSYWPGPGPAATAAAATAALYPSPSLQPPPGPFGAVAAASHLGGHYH
Procedure, shortened: (§1)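 GST fusions of human transcription factors were expressed in yeast and captured with glutathione beads. Once given DNA barcodes and pooled alongside a tag-only sample, they were incubated for 30 min at room temperature with 200 nmole of a random double-stranded 16-mer DNA library in Tris/NaCl/DTT/glycerol buffer, then washed, crosslinked (0.1% formaldehyde), proximity-ligated, PCR-amplified and sequenced on an Illumina NextSeq500. The binding signal of each hexamer is its read frequency for a factor divided by its frequency for the tag-only sample.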

[2] = biological target: ETV5 (Homo sapiens, UniProt P41161 1-510)
Chain of ETV5 (P41161 whole entry): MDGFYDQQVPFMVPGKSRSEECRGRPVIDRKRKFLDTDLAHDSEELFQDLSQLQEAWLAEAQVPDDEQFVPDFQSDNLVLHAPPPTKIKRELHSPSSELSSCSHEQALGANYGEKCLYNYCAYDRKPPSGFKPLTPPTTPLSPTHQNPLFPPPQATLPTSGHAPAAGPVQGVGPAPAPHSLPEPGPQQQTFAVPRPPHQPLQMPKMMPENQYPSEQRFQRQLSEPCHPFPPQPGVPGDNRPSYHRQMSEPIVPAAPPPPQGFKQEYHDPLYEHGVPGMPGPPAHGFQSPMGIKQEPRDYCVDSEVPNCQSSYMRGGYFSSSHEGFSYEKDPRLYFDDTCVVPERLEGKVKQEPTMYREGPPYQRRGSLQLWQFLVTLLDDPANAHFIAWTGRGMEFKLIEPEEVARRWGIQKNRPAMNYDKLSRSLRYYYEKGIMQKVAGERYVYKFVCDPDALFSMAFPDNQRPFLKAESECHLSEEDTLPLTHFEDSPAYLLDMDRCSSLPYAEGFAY
Procedure, shortened: as §1

[3] = biological target: T2, SPIC (Homo sapiens, UniProt Q8N5J4 1-248)
T2 sequence: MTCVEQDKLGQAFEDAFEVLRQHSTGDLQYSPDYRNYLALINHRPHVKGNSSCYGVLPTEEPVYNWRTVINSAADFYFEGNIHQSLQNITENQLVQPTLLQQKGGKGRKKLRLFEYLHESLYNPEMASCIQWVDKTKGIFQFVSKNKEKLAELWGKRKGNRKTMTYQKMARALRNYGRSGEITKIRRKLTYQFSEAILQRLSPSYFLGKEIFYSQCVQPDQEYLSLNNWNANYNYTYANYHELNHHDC
Procedure, shortened: as §1

[4] = biological target: ELF4 (Homo sapiens, UniProt Q99607 1-663)
Chain of ELF4 (Q99607 whole entry): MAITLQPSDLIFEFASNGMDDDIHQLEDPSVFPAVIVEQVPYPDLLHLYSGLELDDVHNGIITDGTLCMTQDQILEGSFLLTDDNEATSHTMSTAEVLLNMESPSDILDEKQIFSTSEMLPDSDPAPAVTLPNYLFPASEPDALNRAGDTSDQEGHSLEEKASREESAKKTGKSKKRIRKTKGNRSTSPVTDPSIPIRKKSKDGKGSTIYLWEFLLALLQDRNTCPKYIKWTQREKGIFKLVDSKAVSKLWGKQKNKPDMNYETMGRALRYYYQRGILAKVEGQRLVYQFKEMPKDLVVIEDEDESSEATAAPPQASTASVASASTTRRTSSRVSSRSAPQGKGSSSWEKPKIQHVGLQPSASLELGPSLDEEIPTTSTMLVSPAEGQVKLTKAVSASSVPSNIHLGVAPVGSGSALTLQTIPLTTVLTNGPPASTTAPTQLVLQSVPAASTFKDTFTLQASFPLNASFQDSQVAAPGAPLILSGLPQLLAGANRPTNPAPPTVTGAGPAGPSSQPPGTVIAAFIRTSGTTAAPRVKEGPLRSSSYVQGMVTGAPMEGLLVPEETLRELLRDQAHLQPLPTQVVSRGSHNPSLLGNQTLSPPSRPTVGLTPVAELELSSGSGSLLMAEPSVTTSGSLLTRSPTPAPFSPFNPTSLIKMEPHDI
Procedure, shortened: as §1

[5] = biological target: T3, ELK4 (Homo sapiens, UniProt P28324-2 1-405)
T3 sequence: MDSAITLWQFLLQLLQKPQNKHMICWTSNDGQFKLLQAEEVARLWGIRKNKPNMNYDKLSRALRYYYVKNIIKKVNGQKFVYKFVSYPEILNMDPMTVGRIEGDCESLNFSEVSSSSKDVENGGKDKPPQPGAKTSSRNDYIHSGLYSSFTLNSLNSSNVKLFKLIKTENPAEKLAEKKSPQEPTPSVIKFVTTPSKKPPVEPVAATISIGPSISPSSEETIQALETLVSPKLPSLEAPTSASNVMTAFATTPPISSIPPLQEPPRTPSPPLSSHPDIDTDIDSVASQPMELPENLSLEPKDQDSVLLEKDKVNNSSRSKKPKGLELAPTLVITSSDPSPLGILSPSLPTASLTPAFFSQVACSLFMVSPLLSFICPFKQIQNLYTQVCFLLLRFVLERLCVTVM
Procedure, shortened: as §1

[6] = biological target: T4, ETV2 (Homo sapiens, UniProt O00321 1-342)
T4 sequence: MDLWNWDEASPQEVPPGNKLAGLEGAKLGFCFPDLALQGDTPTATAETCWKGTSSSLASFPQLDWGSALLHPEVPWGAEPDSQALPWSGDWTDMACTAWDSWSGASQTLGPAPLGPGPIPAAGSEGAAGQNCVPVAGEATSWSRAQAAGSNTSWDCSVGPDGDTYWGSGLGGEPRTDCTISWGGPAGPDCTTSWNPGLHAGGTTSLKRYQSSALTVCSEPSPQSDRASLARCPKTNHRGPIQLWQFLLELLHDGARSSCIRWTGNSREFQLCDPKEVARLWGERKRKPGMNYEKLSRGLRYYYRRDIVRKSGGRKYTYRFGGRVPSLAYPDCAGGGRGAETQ
Procedure, shortened: as §1

[7] = biological target: T5, ELF3 (Homo sapiens, UniProt P78545 1-371)
T5 sequence: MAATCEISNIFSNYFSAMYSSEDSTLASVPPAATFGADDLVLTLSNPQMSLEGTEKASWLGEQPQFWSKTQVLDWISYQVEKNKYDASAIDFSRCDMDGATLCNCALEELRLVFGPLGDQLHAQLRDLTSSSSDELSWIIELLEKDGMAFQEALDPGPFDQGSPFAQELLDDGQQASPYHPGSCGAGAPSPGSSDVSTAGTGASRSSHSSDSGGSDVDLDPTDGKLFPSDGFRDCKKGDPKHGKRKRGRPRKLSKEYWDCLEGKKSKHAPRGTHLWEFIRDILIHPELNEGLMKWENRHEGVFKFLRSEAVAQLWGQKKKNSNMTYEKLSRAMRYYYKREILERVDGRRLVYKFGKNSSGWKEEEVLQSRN
Procedure, shortened: as §1

[8] = biological target: ETV1 (Homo sapiens, UniProt P50549 1-477)
Chain of ETV1 (P50549 whole entry): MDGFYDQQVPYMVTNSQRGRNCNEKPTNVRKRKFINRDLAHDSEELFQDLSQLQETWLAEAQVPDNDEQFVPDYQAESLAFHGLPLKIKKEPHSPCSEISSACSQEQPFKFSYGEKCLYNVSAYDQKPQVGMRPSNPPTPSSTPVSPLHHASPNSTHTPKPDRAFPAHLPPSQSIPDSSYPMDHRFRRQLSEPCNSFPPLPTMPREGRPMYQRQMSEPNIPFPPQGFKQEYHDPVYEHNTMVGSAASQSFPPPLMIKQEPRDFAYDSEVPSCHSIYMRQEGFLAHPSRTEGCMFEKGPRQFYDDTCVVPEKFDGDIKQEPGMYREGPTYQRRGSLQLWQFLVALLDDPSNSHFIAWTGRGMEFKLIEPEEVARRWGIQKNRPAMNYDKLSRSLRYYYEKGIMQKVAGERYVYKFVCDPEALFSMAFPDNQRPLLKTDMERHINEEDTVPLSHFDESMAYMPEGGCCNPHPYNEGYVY
Procedure, shortened: as §1

[9] = biological target: T6, ERF (Homo sapiens, UniProt P50548 1-548)
T6 sequence: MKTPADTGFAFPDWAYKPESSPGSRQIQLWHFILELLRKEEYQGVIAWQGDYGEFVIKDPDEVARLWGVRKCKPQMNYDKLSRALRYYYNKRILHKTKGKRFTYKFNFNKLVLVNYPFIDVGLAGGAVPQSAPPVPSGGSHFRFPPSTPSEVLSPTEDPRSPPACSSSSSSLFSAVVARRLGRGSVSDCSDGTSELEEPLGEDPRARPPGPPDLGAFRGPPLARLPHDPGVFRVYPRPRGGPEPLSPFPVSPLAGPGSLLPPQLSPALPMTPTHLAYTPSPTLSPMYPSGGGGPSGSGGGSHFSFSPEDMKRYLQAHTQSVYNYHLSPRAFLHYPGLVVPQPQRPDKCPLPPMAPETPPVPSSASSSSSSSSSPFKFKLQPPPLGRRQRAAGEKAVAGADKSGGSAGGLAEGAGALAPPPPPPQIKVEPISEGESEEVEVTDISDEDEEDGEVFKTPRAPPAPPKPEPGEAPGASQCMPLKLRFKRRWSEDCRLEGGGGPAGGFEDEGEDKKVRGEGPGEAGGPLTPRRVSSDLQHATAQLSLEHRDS
Procedure, shortened: as §1

[10] = biological target: T7, ETV3L (Homo sapiens, UniProt Q6ZN32 1-361)
T7 sequence: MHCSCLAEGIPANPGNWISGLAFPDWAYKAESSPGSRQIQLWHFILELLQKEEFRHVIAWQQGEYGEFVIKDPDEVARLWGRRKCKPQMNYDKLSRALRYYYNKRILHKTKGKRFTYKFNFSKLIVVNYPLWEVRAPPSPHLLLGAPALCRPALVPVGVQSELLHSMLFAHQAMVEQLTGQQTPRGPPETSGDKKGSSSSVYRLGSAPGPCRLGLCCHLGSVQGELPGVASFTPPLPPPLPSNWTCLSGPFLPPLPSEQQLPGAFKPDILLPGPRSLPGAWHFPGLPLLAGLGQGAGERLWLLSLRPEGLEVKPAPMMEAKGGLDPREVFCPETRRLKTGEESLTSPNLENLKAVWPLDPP
Procedure, shortened: as §1

[11] = biological target: T8, ETS2 (Homo sapiens, UniProt P15036 1-469)
T8 sequence: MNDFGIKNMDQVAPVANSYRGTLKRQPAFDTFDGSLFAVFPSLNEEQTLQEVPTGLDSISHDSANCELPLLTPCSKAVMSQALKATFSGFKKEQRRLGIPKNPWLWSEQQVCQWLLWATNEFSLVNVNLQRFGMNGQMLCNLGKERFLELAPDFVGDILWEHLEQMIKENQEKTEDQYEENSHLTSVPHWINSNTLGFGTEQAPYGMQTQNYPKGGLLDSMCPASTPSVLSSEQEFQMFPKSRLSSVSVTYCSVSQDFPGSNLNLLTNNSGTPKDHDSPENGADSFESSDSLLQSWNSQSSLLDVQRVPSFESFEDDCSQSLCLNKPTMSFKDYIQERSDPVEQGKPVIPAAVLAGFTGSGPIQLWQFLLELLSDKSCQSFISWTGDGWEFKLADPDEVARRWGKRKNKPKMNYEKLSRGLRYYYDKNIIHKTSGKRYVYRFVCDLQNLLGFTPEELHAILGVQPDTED
Procedure, shortened: as §1

[12] = biological target: T9, SPDEF (Homo sapiens, UniProt O95238 1-335)
T9 sequence: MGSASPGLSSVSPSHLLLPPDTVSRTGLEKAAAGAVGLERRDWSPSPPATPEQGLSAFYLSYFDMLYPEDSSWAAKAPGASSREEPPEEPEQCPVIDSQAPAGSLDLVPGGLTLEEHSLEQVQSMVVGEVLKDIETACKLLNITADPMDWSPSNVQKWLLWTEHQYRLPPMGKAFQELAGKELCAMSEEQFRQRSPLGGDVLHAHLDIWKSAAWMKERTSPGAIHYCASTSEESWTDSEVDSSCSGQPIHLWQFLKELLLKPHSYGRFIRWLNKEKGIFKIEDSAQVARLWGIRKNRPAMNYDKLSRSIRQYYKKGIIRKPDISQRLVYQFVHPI
Procedure, shortened: as §1

[13] = biological target: T10, ETV7 (Homo sapiens, UniProt Q9Y603 1-341)
T10 sequence: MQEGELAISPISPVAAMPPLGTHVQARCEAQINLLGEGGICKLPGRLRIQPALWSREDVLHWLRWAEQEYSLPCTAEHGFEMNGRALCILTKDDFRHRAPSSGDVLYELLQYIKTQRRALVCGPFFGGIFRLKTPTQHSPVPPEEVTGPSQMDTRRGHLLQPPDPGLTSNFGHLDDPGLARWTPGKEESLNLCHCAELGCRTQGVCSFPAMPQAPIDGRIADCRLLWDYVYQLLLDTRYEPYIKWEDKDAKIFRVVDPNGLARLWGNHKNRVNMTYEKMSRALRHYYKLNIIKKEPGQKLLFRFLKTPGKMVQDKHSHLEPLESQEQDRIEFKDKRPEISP
Procedure, shortened: as §1

[14] = biological target: T11, ELF5 (Homo sapiens, UniProt Q9UKW6-2 1-255)
T11 sequence: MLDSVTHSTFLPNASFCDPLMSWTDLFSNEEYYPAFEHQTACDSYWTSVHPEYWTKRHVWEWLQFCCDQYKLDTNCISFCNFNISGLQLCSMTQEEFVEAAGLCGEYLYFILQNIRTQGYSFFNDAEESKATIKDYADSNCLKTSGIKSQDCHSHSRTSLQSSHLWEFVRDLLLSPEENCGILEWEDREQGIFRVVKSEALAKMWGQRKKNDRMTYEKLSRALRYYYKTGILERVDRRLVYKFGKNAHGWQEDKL
Procedure, shortened: as §1

[15] = biological target: T12, ETV3 (Homo sapiens, UniProt P41162-2 1-143)
T12 sequence: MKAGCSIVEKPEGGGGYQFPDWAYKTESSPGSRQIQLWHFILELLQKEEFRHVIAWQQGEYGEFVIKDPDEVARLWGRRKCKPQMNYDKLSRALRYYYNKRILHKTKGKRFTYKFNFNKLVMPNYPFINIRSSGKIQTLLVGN
Procedure, shortened: as §1

[16] = biological target: ETV6 (Homo sapiens, UniProt P41212 1-452)
Chain of ETV6 (P41212 whole entry): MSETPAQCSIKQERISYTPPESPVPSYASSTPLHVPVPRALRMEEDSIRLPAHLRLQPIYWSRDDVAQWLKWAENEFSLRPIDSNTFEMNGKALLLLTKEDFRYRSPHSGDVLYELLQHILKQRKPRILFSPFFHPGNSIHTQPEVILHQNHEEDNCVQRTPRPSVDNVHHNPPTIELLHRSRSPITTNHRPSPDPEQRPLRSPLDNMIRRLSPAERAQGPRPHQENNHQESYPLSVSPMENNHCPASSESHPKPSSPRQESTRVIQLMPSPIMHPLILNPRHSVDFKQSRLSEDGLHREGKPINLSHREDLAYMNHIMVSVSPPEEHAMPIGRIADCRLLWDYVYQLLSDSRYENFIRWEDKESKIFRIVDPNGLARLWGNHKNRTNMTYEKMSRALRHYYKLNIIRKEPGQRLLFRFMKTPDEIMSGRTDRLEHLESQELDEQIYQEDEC
Procedure, shortened: as §1

| Sequence | binding signal [1] | binding signal [2] | binding signal [3] | binding signal [4] | binding signal [5] | binding signal [6] | binding signal [7] | binding signal [8] | binding signal [9] | binding signal [10] | binding signal [11] | binding signal [12] | binding signal [13] | binding signal [14] | binding signal [15] | binding signal [16] |
| --- | --- | --- | --- | --- | --- | --- | --- | --- | --- | --- | --- | --- | --- | --- | --- | --- |
| GCCGAC | 1.14 fold enrichment (6-mer frequency, TF over GST control) | 1.02 fold enrichment (6-mer frequency, TF over GST control) | 1.34 fold enrichment (6-mer frequency, TF over GST control) | 1.08 fold enrichment (6-mer frequency, TF over GST control) | 1.15 fold enrichment (6-mer frequency, TF over GST control) | 1.15 fold enrichment (6-mer frequency, TF over GST control) | 1 fold enrichment (6-mer frequency, TF over GST control) | 1.04 fold enrichment (6-mer frequency, TF over GST control) | 1.2 fold enrichment (6-mer frequency, TF over GST control) | 1.29 fold enrichment (6-mer frequency, TF over GST control) | 1.15 fold enrichment (6-mer frequency, TF over GST control) | 1.12 fold enrichment (6-mer frequency, TF over GST control) | 1.12 fold enrichment (6-mer frequency, TF over GST control) | 1.07 fold enrichment (6-mer frequency, TF over GST control) | 1.23 fold enrichment (6-mer frequency, TF over GST control) | 1.08 fold enrichment (6-mer frequency, TF over GST control) |
| GTAACA | 1.14 fold enrichment (6-mer frequency, TF over GST control) | 1.08 fold enrichment (6-mer frequency, TF over GST control) | 1.12 fold enrichment (6-mer frequency, TF over GST control) | 1.14 fold enrichment (6-mer frequency, TF over GST control) | 1.12 fold enrichment (6-mer frequency, TF over GST control) | 1.03 fold enrichment (6-mer frequency, TF over GST control) | 1.27 fold enrichment (6-mer frequency, TF over GST control) | 1.14 fold enrichment (6-mer frequency, TF over GST control) | 1.1 fold enrichment (6-mer frequency, TF over GST control) | 1.07 fold enrichment (6-mer frequency, TF over GST control) | 1.08 fold enrichment (6-mer frequency, TF over GST control) | 1.14 fold enrichment (6-mer frequency, TF over GST control) | 1.08 fold enrichment (6-mer frequency, TF over GST control) | 1.1 fold enrichment (6-mer frequency, TF over GST control) | 1.15 fold enrichment (6-mer frequency, TF over GST control) | 1.09 fold enrichment (6-mer frequency, TF over GST control) |
| GTTTTG | 1.16 fold enrichment (6-mer frequency, TF over GST control) | 1.28 fold enrichment (6-mer frequency, TF over GST control) | 1.34 fold enrichment (6-mer frequency, TF over GST control) | 1.18 fold enrichment (6-mer frequency, TF over GST control) | 1.22 fold enrichment (6-mer frequency, TF over GST control) | 1.26 fold enrichment (6-mer frequency, TF over GST control) | 1.03 fold enrichment (6-mer frequency, TF over GST control) | 1.25 fold enrichment (6-mer frequency, TF over GST control) | 1.25 fold enrichment (6-mer frequency, TF over GST control) | 1.16 fold enrichment (6-mer frequency, TF over GST control) | 1.1 fold enrichment (6-mer frequency, TF over GST control) | 1.24 fold enrichment (6-mer frequency, TF over GST control) | 1.13 fold enrichment (6-mer frequency, TF over GST control) | 1.13 fold enrichment (6-mer frequency, TF over GST control) | 1.13 fold enrichment (6-mer frequency, TF over GST control) | 1.15 fold enrichment (6-mer frequency, TF over GST control) |
